Data taken from PubChem BioAssay AID1347076 (National Center for Advancing Translational Sciences (NCATS), 2019).
Out of some 400,000 compounds screened, about 13,000 (3.2%) were called active. Inconclusive results (about 18%) are left out. Calls follow the shape of the dose curve; as a rule, active = well fitted cell-killing curve with a large enough effect; inconclusive = small, poorly fitted or top-dose-only effect, or effect the other way; inactive = flat fitted curve, though single readings scatter. Shown is part of a subset that was picked to be rich in actives.

experiment: qHTS assay for MDR1-selective chemotherapeutics: Primary screen using the drug-selected MDR subline cells KB-V1; details: KB-V1 MDR cells viability, CellTiter-Glo, 72 h; series mostly up to 46.1 µM; activity change, negative = cytotoxicity: at the top concentration; also: nearly all actives have a fitted effect of over 60% in size
Summary of the method: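 In this primary screen, KB-V1 cells overexpressing P-gp are incubated with library compounds (lowest to highest concentration) for 72 h at 37 degrees C before a luminescent ATP viability read.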
% is scaled to controls: 0 for no effect and ±100 for the full control effect; potency is read from the fitted curve at half-maximal effect.

Row | Compound | activity change, negative = cytotoxicity | Potency
1 | COc1ccc(-c2nc3cnccn3c2NC2CCCCC2)cc1-c1cccc(Cl)c1 |  | 14.6 µM (active)
2 | O=C(CN1CCCCCC1)Nc1ccc(S(=O)(=O)N2CCCCC2)cc1 | -21.5% (inactive) | 
3 | CCOc1ccc(CCN2C(=S)N([C@@H](CC(C)C)CN3CCC[C@@H]3CN3C(=S)NC[C@@H]3Cc3ccc(O)cc3)C[C@@H]2CC(C)C)cc1 | -22.3% (inactive) | 
4 | Cc1ccc(O)c(CNc2nc3ccccc3n2C)c1 |  | 16.4 µM (active)
5 | Cn1c(CNC(=O)C(C)(C)C)nc2ccccc21 | -2.97% (inactive) | 
6 | Cc1ccccc1Nc1nnc(SCC(=O)c2cc3ccccc3o2)s1 | 0% (inactive) | 
7 | O=C1CC[C@@H](C(=O)N2CSC[C@@H]2C(=O)Nc2ccc(C(F)(F)F)cc2)N1 | -0.952% (inactive) | 
8 | O=C(Nc1ccc(-c2nnc(-c3ccccc3)o2)cc1)C1CCCO1 (centres undefined) |  | 8.2 µM (active)
9 | COCOc1cccc(CN2CCC(C)(Oc3ccc(SC)cc3)C2)c1 (centres undefined) | -12.9% (inactive) | 
10 | CN(N=O)c1ccc(C=C2c3ccccc3-c3ccccc32)cc1 | 3.84% (inactive) | 
11 | Cc1ccc(S(=O)(=O)N2CCN(S(=O)(=O)N3CCOCC3)CC2)cc1 | 6.91% (inactive) | 
12 | Cc1cccc(NC(=O)c2ccc(OCC(=O)NCc3ccccc3)cc2)c1C |  | 14.6 µM (active)
13 | CCOC(=O)C1=CCC(c2ccc(F)cc2)N(S(=O)(=O)c2ccc(C)cc2)C1 (centres undefined) | -0.713% (inactive) | 
14 | COc1ccc(CC(N)c2csc(NC(=O)Cc3ccccc3)n2)cc1 (centres undefined) | 2.07% (inactive) | 
15 | O=C(NC1CCCC1)C(c1ccccn1)N(C(=O)c1csnn1)C1CCCC1 (centres undefined) |  | 20.6 µM (active)
16 | Cc1ccc(-c2ccc(CN3C(C(C)C)C(=O)N(Cc4cn(CCC5OCCCO5)nn4)CCS3(=O)=O)cc2)cc1 (centres undefined) | -14.7% (inactive) | 
17 | CCOC(=O)N1CCc2c(sc3c2C(=O)NC(c2ccccc2F)N3)C1 (centres undefined) | -0.0929% (inactive) | 
18 | Cc1ccc2nc(-c3ccccc3)c(CC3CCCCC3)n2c1 | 8.28% (inactive) | 
19 | Cc1ccc(-c2nc3ccc(Cl)cn3c2Cc2ccccc2)cc1 | 4.25% (inactive) | 
20 | Oc1c(C(c2ccccn2)N2CCOCC2)ccc2cccnc12 (centres undefined) | -27.6% (inactive) | 
21 | Cc1nn(Cc2ccc(Cl)cc2)c(Cl)c1/C=N/NC(=O)CNc1ccccc1F |  | 3.26 µM (active)
22 | COC(=O)c1ccc(C2C(C(=O)Nc3ccccc3)=C(C)Nc3nc4ccccc4n32)cc1 (centres undefined) | -5.17% (inactive) | 
23 | Cc1ccc(S(=O)(=O)NCc2csc(C)n2)c(C)c1 | 10.2% (inactive) | 
24 | CCOc1cc(/C=N/O)ccc1OCc1ccccc1F | 0.0138% (inactive) | 

Row | Compound | activity change, negative = cytotoxicity | Potency
25 | CCN(c1ncnc2c1cnn2-c1ccc(C)cc1)C1CCCCC1 | 1.03% (inactive) | 
26 | CC(C)CC(=O)N=C1SC2CS(=O)(=O)CC2N1CCc1ccccc1 (centres undefined) |  | 13 µM (active)
27 | Cc1cc(C)cc(NC(=O)CCS(=O)(=O)c2cc3c4c(c2)CCN4C(=O)CC3)c1 | 0% (inactive) | 
28 | COc1ccc(CCNC(=O)C2CCCN(Cc3nc(-c4cccc(Cl)c4)oc3C)C2)cc1OC (centres undefined) |  | 5.8 µM (active)
29 | COC(=O)C1(C(=O)OC)C/C=C\CN(S(=O)(=O)c2ccccc2[N+](=O)[O-])CCC1 | 3.37% (inactive) | 
30 | O=C(Nc1ccc2nc(SCC(=O)N3CCc4ccccc43)sc2c1)c1ccccc1F | 4.97% (inactive) | 
31 | O=C(COc1cccnc1[N+](=O)[O-])Nc1ccc(Cl)cc1F | 4.4% (inactive) | 
32 | CCCCNC(=O)CSc1nc2ccc(NC(=O)CSc3nnc(N)s3)cc2s1 | 6.17% (inactive) | 
33 | CCCS(=O)(=O)NC(=O)C1(C)CCCN(C(=O)c2cc(C)on2)C1 (centres undefined) | 4.37% (inactive) | 
34 | C[C@H]1CN([C@@H](C)CO)C(=O)CCCn2cc(nn2)CO[C@@H]1CN(C)S(=O)(=O)c1ccc(-c2ccccc2)cc1 | 13.4% (inactive) | 
35 | COc1ccc(NC(=O)CN(C)C(=O)c2cc(C3CC3)nn2-c2ccccc2)cc1 | -6.56% (inactive) | 
36 | CSc1ncccc1C(=O)N1CCCC(Nc2ccc(F)c(F)c2)C1 (centres undefined) | 0.526% (inactive) | 
37 | CCOC(=O)C1(C)CCCN(C(=O)c2cccc(Cl)c2)C1 (centres undefined) | -11.5% (inactive) | 
38 | O=C(NNC(=O)c1ccccc1O)c1ccccc1O |  | 0.517 µM (active)
39 | CCC(C)N(c1ccc(/C=C/c2ccnc3ccccc23)cc1)C(C)CC (centres undefined) | -1.86% (inactive) | 
40 | ClC/C=C/C[n+]1ccccc1Cl | -11.5% (inactive) | 
41 | CC(C)(C)OC(=O)N1CCC(c2c(C(=O)Nc3ccc4c(c3)OCO4)cnn2-c2ccccc2)CC1 | -13.9% (inactive) | 
42 | Cc1ccc(CCNC(=O)CN2C(=O)CSc3ccc(S(=O)(=O)N4CCOCC4)cc32)cc1 | 15.4% (inactive) | 
43 | CCc1nc2c(OCc3ccccc3)cccn2c1N(C)C(=O)c1ccco1 | -2.97% (inactive) | 
44 | O=C1CCC(=O)N1CCC(=O)N(C(=O)NC1CCCCC1)C1CCCCC1 | -20.2% (inactive) | 
45 | COc1ccc(-c2c(C)cc3oc(=O)cc(-c4ccccc4)c3c2C)cc1F | -36% (inactive) | 
46 | COc1ccc(C2=Nn3c(nnc3-c3ccccc3OC)SC2)cc1OC1CCCC1 |  | 5.8 µM (active)
47 | Cc1ccc(C(=O)CSc2nc(-c3ccccc3)nc3c2CCCC3)c(C)c1 | 0% (inactive) | 
48 | CCOC(=O)C1(S(=O)(=O)c2ccccc2)CCN(Cc2ccccc2)CC1 |  | 16.4 µM (active)

Row | Compound | activity change, negative = cytotoxicity | Potency
49 | S=c1[nH]c(-c2cccs2)cn1-c1ccccc1 | -1.38% (inactive) | 
50 | Cc1ccc(Cn2cc(CN3CC(N4CCN(C)CC4)CS3(=O)=O)nn2)cc1 (centres undefined) | -0.565% (inactive) | 
51 | CC(C)(O)C1=C[N+](=O)CC=C1 | -2.53% (inactive) | 
52 | CCc1nc2c(OCCOc3ccccc3)cccn2c1N(C)C(=O)c1ccc(OC)cc1 | -18.3% (inactive) | 
53 | OC(CNCC1CCCO1)Cn1c2ccc(Br)cc2c2cc(Br)ccc21 (centres undefined) |  | 23.1 µM (active)
54 | Cc1nn(-c2ccccc2)c(Cl)c1C(=O)Nc1ccccc1 | 0% (inactive) | 
55 | CC1(C)CC(=O)C=C(c2ccc(COC(=O)c3cc(F)cc(F)c3)cc2)C1=O | -6.38% (inactive) | 
56 | C[C@@H]1CN([C@@H](C)CO)C(=O)c2cc(Br)cnc2O[C@@H]1CN(C)C(=O)C1CCCCC1 | -14.1% (inactive) | 
57 | O=C(Nc1ccc(C(=O)O)cc1)/C(=C\c1ccccc1)NC(=O)c1ccc(Br)cc1 | 2.86% (inactive) | 
58 | COc1ccc(N2CCN(C(=O)C3CCN(C(=O)c4ccccc4Cl)CC3)CC2)cc1 | -0.446% (inactive) | 
59 | Cc1nc2ccccn2c(=O)c1NC(=O)c1ccc(Br)o1 | 8.75% (inactive) | 
60 | COc1cccc(NC(=O)Nc2ccc(F)cc2)c1 | -8.98% (inactive) | 
61 | Cc1ccc(S(=O)(=O)Nc2nc(C)cc(-n3nc(C)cc3C)n2)cc1 | 2.01% (inactive) | 
62 | O=C(Nc1ccccc1)c1ccccc1Br | 4.37% (inactive) | 
63 | O=C(Nc1ccccn1)C1CCN(S(=O)(=O)c2ccc3c(c2)OCCO3)CC1 | -5.52% (inactive) | 
64 | O=C(Nc1ccc(F)cc1)Nc1nnc([C@H]2C[C@H](O)[C@@H](CO)O2)s1 | 3.14% (inactive) | 
65 | CCN(CC)CCn1c(N)c(S(=O)(=O)c2ccccc2)c2nc3ccccc3nc21 | -23.5% (inactive) | 
66 | COc1cccc(NC(=O)Nc2ccc3c(c2)N(C)C(=O)c2ccccc2S3)c1 | -27% (inactive) | 
67 | Oc1ccccc1-c1nc(/C=C/c2ccc(F)cc2)no1 | 1.77% (inactive) | 
68 | CCn1c(CNC(=O)c2ccc(OC)c(OC)c2)nnc1SCC(=O)Nc1ccccc1 | -12.5% (inactive) | 
69 | CC(C)CN1CCC1(C)C(=O)Nc1ccc(OC(F)F)cc1 (centres undefined) | -2.57% (inactive) | 
70 | Cc1nn(-c2ccccc2)c(C)c1/C=C/C(=O)OC(C)C(N)=O (centres undefined) |  | 23.1 µM (active)
71 | Cc1nn(-c2ccccc2)nc1C(=O)OCC(=O)N1CCCCC1C (centres undefined) |  | 23.1 µM (active)
72 | CC(C)(C)c1ccc(C(=O)NCCn2c(N)c(C#N)c3nc4ccccc4nc32)cc1 | -6.17% (inactive) | 

Row | Compound | activity change, negative = cytotoxicity | Potency
73 | CC1C(=O)N(Cc2cn(CC3CCCCC3)nn2)CCS(=O)(=O)N1Cc1ccc(-c2cccc(N(C)C)c2)cc1 (centres undefined) | 2.2% (inactive) | 
74 | COc1ccc(Nc2cc(C)nc(-n3nc(C)cc3C)n2)cc1 |  | 0.231 µM (active)
75 | O=C(Nc1nc2ccc([N+](=O)[O-])cc2s1)c1ccc(S(=O)(=O)N2CCCc3ccccc32)cc1 |  | 1.03 µM (active)
76 | COc1ccccc1-c1n[nH]nc1C1=CC(=O)CC(C)(C)C1 | 9.54% (inactive) | 
77 | Cc1ccc(OCC(=O)Nc2ccccc2C(=O)NC2CC2)cc1C | -24.5% (inactive) | 
78 | CC1(C(=O)Nc2cccc3cccnc23)CCN1C(=O)CCC1CCCC1 (centres undefined) | 3.6% (inactive) | 
79 | CCCCN1C(=O)C(CC(=O)NCc2cccs2)CC(C(=O)N2CCOCC2)=C1C (centres undefined) | 21.1% (inactive) | 
80 | COc1cccc(OCCOc2cccc(/C=N/n3cnnc3)c2)c1 |  | 18.4 µM (active)
81 | CCOC(=O)C1C(c2ccc(O)cc2)NC(=O)NC1(O)C(F)(F)F (centres undefined) | 18% (inactive) | 
82 | Cc1ccc(S(=O)(=O)NCCC(=O)NCc2ccc(Cl)cc2)cc1C | 9.48% (inactive) | 
83 | COc1ccc(C/C(N)=N/OC(=O)c2ccco2)cc1OC | -7.55% (inactive) | 
84 | O=S(=O)(c1cccs1)N1CCc2ccccc2C1 | -1.64% (inactive) | 
85 | CCC(C(=O)OCC(=O)Nc1ccccc1-c1ccccc1)c1ccccc1 (centres undefined) | -12.5% (inactive) | 
86 | COc1cccc(Cn2c(SCc3ccc(C(=O)N4CCCCC4)cc3)nc3ccncc32)c1 | 13.1% (inactive) | 
87 | CC(=O)NCCC(=O)Nc1nc(-c2ccc3c(c2)OCCO3)cs1 | 13% (inactive) | 
88 | O=C(N/N=C/c1cccc(Br)c1)c1ccc(N2CCCC2=O)cc1 |  | 16.4 µM (active)
89 | C[C@@H]1CN([C@H](C)CO)C(=O)CCCn2nncc2CO[C@@H]1CN(C)C(=O)OCc1ccccc1 | -11% (inactive) | 
90 | COc1cccc(CNC(=O)CSc2c3c(nc4cc(Cl)ccc24)CCCC3)c1 | -15.6% (inactive) | 
91 | COc1ccccc1-c1cc2nc(NCc3cccc(Cl)c3)ccn2n1 | 5.31% (inactive) | 
92 | CCS(=O)(=O)c1ccc(O)c(NC(=O)COc2ccc(Cl)cc2)c1 | 10.8% (inactive) | 
93 | COc1ccccc1NC(=O)C(CC(=O)O)Cc1cc(C)cc(C)c1 (centres undefined) | 22.5% (inactive) | 
94 | O=C(Nc1cc(F)ccc1F)c1ccc2c(=O)n3c(nc2c1)CCC3 | 1.07% (inactive) | 
